# Reference: PMC7862700, “An all-to-all approach to the identification of sequence-specific readers for epigenetic DNA modifications on cytosine”
# Legend:
# Test in all cases: DAPPL (digital affinity profiling via proximity ligation, sequencing); 10 mM Tris-HCl pH 7.5, 50 mM NaCl, 1 mM DTT, 4% glycerol, room temperature, 30 min; GST-TFs on glutathione beads, 16-mer random dsDNA library, 0.1% formaldehyde crosslink after washing; high values mean tight binding
# [1] = biological target: T1, FLI1 (Homo sapiens, UniProt Q01543 1-452); details: protein: recombinant; tags: N-terminal GST; dsDNA, one strand shown
# T1 sequence: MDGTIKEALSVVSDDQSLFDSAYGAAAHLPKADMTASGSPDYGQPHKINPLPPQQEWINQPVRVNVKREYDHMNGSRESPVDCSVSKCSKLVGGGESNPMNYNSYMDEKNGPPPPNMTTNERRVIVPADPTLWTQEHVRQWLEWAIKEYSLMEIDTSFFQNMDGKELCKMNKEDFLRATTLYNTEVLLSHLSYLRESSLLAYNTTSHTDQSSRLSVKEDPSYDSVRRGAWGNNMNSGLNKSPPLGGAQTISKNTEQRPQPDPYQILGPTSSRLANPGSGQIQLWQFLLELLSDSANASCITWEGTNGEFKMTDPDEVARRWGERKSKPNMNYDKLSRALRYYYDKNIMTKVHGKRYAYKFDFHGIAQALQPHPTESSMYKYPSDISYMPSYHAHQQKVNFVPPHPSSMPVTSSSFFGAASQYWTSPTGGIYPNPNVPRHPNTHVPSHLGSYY
# Summary of the method: (§1)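 A tag-only sample was pooled with DNA-barcoded human transcription factors that had been expressed in yeast as GST fusions and captured on glutathione beads. The pools were incubated for 30 min at room temperature with 200 nmole of a random double-stranded 16-mer DNA library in Tris/NaCl/DTT/glycerol buffer, then washed, crosslinked with 0.1% formaldehyde, proximity-ligated (BsaI/T4 ligase, 1 h, 37 °C), PCR-amplified and sequenced on an Illumina NextSeq500. Binding signal is each hexamer's read frequency for a factor divided by its frequency for the tag-only sample.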
# [2] = biological target: T2, ELK1 (Homo sapiens, UniProt P19419 1-428); details: protein: recombinant; tags: N-terminal GST; dsDNA, one strand shown
# T2 sequence: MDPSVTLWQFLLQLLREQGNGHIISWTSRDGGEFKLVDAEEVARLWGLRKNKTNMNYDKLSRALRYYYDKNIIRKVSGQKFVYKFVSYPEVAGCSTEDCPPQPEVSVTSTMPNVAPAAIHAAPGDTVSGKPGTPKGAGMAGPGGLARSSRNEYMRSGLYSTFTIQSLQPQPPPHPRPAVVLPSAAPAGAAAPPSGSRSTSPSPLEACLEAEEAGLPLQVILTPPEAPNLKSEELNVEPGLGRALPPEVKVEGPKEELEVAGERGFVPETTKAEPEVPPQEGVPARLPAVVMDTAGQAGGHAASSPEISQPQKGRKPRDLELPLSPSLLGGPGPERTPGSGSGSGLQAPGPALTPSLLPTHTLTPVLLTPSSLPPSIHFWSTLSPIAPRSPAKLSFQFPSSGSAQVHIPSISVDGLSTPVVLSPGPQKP
# Summary of the method: as §1
# [3] = biological target: T3, GABPA (Homo sapiens, UniProt Q06546 1-454); details: protein: recombinant; tags: N-terminal GST; dsDNA, one strand shown
# T3 sequence: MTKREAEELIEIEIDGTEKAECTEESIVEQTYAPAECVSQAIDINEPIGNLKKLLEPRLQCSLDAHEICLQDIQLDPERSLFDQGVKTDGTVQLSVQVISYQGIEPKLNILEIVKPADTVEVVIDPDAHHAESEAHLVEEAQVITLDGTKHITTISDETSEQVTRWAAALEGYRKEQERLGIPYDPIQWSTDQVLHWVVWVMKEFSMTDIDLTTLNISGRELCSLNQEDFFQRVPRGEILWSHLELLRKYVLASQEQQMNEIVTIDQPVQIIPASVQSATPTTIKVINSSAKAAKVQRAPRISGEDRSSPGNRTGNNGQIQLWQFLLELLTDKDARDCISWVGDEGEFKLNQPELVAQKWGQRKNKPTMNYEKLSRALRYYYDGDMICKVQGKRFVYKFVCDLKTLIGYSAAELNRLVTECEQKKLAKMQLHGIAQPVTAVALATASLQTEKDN
# Summary of the method: as §1
# [4] = biological target: T4, ERG (Homo sapiens, UniProt P11308 1-479); details: protein: recombinant; tags: N-terminal GST; dsDNA, one strand shown
# T4 sequence: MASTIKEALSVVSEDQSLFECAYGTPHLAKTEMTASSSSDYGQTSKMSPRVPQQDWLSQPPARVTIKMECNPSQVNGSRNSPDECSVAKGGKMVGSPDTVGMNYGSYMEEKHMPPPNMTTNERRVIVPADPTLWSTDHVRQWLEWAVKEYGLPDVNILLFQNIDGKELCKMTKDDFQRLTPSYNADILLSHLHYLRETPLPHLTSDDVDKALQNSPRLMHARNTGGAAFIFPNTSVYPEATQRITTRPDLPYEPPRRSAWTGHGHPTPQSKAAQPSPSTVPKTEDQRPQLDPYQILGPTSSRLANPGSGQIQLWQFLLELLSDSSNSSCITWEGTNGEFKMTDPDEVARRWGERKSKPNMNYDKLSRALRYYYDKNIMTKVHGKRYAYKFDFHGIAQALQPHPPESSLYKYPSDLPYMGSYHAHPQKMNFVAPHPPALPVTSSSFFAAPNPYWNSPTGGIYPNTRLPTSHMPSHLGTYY
# Summary of the method: as §1
# [5] = biological target: ELF1 (Homo sapiens, UniProt P32519 1-619); details: protein: recombinant; tags: N-terminal GST; dsDNA, one strand shown
# Summary of the method: as §1
# [6] = biological target: T5, EHF (Homo sapiens, UniProt Q9NZC4 1-300); details: protein: recombinant; tags: N-terminal GST; dsDNA, one strand shown
# T5 sequence: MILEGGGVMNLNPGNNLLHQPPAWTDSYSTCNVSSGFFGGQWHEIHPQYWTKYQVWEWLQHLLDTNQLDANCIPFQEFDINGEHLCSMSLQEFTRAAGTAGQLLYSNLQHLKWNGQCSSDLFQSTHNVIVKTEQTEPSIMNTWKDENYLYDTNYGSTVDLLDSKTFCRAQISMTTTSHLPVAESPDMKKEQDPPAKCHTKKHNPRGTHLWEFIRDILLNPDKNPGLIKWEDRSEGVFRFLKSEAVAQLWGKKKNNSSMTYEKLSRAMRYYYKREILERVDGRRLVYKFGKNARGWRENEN
# Summary of the method: as §1
# [7] = biological target: SPI1 (Homo sapiens, UniProt P17947 1-270); details: protein: recombinant; tags: N-terminal GST; dsDNA, one strand shown
# Summary of the method: as §1
# [8] = biological target: SPIB (Homo sapiens, UniProt Q01892 1-262); details: protein: recombinant; tags: N-terminal GST; dsDNA, one strand shown
# Summary of the method: as §1
# [9] = biological target: T6, ELK3 (Homo sapiens, UniProt P41970 1-407); details: protein: recombinant; tags: N-terminal GST; dsDNA, one strand shown
# T6 sequence: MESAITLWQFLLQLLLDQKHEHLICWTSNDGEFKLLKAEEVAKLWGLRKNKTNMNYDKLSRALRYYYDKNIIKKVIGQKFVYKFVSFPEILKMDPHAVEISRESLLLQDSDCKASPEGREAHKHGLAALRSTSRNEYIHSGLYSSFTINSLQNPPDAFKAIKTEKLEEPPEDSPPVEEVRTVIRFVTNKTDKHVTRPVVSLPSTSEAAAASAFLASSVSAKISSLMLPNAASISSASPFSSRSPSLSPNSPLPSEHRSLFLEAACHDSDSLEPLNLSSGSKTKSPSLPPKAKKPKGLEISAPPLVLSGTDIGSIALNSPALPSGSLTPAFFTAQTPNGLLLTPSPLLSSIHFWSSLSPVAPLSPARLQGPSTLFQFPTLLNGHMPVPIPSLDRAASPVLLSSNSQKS
# Summary of the method: as §1
# [10] = biological target: T7, FEV (Homo sapiens, UniProt Q99581 1-238); details: protein: recombinant; tags: N-terminal GST; dsDNA, one strand shown
# T7 sequence: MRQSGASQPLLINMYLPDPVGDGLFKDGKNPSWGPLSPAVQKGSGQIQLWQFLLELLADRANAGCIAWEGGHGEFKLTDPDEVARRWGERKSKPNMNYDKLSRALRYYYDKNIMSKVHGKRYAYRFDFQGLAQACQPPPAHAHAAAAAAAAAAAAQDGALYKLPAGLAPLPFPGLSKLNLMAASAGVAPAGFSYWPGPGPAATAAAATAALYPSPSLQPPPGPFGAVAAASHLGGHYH
# Summary of the method: as §1
# [11] = biological target: ETV5 (Homo sapiens, UniProt P41161 1-510); details: protein: recombinant; tags: N-terminal GST; dsDNA, one strand shown
# Summary of the method: as §1
# [12] = biological target: HSF1 (Homo sapiens, UniProt Q00613 1-529); details: protein: recombinant; tags: N-terminal GST; chain copies: 3; dsDNA, one strand shown
# Summary of the method: as §1
# [13] = biological target: T8, SPIC (Homo sapiens, UniProt Q8N5J4 1-248); details: protein: recombinant; tags: N-terminal GST; dsDNA, one strand shown
# T8 sequence: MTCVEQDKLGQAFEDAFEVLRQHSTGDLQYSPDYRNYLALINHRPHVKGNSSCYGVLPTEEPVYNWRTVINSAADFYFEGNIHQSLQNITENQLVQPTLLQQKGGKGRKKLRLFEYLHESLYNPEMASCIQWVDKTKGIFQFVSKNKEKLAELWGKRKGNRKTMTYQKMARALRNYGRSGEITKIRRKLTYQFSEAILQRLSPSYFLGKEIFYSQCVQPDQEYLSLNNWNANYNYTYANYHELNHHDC
# Summary of the method: as §1
# [14] = biological target: ELF4 (Homo sapiens, UniProt Q99607 1-663); details: protein: recombinant; tags: N-terminal GST; dsDNA, one strand shown
# Summary of the method: as §1
# [15] = biological target: T9, ELK4 (Homo sapiens, UniProt P28324-2 1-405); details: protein: recombinant; tags: N-terminal GST; dsDNA, one strand shown
# T9 sequence: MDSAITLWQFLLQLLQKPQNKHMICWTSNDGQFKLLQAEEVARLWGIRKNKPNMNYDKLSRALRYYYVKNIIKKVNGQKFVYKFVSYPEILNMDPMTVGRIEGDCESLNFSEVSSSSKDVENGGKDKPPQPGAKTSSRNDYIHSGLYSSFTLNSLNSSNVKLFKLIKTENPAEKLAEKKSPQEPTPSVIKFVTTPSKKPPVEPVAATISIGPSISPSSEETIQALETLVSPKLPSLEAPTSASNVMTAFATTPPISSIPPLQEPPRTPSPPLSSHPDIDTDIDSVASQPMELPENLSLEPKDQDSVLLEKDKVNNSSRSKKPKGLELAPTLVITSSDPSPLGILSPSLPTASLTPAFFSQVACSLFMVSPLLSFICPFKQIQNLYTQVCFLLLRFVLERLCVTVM
# Summary of the method: as §1
# [16] = biological target: T10, ETV2 (Homo sapiens, UniProt O00321 1-342); details: protein: recombinant; tags: N-terminal GST; dsDNA, one strand shown
# T10 sequence: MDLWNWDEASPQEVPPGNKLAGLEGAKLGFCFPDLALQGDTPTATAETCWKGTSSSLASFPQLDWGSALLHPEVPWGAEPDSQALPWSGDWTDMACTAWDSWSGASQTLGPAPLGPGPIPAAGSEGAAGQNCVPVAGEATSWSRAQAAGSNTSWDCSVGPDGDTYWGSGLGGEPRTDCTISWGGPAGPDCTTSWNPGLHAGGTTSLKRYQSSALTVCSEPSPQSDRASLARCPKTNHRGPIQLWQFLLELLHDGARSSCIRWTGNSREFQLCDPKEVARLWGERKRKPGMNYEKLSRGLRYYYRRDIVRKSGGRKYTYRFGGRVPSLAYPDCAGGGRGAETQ
# Summary of the method: as §1
# [17] = biological target: T11, ELF3 (Homo sapiens, UniProt P78545 1-371); details: protein: recombinant; tags: N-terminal GST; dsDNA, one strand shown
# T11 sequence: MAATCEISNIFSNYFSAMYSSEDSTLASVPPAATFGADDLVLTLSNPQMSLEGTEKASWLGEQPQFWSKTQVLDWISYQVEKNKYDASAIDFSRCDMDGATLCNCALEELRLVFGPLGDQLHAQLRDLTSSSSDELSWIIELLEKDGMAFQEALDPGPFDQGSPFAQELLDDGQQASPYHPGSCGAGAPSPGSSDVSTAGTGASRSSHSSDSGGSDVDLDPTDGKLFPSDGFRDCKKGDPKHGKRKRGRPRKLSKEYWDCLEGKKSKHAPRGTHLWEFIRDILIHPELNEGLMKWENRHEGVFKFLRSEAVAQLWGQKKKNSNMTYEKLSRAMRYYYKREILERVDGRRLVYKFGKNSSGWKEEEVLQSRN
# Summary of the method: as §1
# [18] = biological target: CRX (Homo sapiens, UniProt O43186 1-299); details: protein: recombinant; tags: N-terminal GST; dsDNA, one strand shown
# Summary of the method: as §1
# [19] = biological target: ETV1 (Homo sapiens, UniProt P50549 1-477); details: protein: recombinant; tags: N-terminal GST; dsDNA, one strand shown
# Summary of the method: as §1
# ETV5, sequence (P41161 whole entry): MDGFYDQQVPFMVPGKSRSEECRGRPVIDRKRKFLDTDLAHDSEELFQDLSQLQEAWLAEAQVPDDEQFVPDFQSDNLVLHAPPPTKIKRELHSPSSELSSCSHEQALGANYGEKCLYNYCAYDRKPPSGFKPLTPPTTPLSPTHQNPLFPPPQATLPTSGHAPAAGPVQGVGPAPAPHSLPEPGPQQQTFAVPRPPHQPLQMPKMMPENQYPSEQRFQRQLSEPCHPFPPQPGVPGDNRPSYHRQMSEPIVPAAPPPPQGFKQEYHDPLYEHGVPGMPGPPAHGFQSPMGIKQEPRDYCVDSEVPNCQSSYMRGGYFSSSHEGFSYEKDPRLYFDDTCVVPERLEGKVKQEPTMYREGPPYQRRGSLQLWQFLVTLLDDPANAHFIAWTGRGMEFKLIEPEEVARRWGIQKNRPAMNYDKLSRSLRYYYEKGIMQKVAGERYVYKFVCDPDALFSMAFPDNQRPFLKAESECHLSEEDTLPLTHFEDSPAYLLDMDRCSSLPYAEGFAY
# ETV1, sequence (P50549 whole entry): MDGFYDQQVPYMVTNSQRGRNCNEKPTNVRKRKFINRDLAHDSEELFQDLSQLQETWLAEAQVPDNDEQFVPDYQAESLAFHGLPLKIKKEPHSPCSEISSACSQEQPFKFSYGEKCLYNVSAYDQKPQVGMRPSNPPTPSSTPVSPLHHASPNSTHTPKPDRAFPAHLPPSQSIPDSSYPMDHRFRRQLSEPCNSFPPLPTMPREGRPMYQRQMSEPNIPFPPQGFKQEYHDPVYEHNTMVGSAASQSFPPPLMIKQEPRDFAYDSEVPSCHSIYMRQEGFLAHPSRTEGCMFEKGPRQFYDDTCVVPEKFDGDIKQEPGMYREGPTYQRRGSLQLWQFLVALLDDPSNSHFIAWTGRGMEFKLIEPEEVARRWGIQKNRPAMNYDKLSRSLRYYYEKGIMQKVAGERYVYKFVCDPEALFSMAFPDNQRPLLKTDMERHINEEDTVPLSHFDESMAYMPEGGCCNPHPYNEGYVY
# HSF1, sequence (Q00613 whole entry): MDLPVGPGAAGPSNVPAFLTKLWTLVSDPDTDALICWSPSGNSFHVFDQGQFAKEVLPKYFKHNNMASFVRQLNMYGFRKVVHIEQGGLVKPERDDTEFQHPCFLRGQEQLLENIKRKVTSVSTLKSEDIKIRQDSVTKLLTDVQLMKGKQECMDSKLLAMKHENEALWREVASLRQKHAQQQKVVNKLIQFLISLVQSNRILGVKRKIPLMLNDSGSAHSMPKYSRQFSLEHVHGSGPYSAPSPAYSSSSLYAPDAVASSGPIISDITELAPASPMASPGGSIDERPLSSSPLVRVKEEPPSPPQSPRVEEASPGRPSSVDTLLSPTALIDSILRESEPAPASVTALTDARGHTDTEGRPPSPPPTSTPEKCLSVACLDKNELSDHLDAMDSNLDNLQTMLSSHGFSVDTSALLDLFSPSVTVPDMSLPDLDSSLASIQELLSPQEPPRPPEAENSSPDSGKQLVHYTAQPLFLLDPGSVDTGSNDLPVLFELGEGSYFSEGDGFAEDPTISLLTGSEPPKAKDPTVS
# SPIB, sequence (Q01892 whole entry): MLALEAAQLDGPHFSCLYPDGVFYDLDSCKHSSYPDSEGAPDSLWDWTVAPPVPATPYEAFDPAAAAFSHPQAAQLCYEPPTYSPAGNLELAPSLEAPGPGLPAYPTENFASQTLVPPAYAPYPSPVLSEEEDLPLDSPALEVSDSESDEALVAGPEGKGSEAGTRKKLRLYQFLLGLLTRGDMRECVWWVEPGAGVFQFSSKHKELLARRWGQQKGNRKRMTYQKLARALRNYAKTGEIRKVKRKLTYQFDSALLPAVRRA
# ELF1, sequence (P32519 whole entry): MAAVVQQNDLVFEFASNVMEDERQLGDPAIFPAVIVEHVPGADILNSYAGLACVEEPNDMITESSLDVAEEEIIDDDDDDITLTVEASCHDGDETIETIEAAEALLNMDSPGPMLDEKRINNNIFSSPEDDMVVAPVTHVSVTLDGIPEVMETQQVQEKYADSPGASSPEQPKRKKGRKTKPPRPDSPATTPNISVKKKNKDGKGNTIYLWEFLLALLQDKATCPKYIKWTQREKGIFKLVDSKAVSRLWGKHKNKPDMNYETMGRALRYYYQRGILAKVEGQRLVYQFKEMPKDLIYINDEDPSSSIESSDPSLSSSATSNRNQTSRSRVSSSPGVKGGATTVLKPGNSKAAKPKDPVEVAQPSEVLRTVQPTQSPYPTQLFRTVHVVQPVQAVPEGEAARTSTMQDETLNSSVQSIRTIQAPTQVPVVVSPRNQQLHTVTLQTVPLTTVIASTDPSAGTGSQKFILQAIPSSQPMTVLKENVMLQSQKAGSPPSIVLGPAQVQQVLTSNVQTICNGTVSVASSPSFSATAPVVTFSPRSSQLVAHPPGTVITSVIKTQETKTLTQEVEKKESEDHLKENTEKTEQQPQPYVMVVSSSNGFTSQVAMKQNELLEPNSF
# ELF4, sequence (Q99607 whole entry): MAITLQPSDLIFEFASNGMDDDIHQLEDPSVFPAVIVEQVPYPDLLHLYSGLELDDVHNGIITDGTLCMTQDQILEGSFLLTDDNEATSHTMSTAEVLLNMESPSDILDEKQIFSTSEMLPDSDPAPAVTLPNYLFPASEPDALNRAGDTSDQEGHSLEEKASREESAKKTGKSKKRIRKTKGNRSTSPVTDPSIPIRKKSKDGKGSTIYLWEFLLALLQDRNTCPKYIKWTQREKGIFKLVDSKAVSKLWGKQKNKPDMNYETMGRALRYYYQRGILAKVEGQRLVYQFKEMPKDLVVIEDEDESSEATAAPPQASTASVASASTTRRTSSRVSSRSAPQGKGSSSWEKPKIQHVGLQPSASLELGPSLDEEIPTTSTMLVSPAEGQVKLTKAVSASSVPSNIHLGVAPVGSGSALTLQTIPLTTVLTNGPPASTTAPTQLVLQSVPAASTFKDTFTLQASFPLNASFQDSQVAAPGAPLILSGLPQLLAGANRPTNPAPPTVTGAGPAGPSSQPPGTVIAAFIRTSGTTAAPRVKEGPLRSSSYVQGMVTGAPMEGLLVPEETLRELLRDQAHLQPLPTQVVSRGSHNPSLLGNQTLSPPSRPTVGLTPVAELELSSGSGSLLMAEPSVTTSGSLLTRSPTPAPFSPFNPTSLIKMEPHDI
# CRX, sequence (O43186 whole entry): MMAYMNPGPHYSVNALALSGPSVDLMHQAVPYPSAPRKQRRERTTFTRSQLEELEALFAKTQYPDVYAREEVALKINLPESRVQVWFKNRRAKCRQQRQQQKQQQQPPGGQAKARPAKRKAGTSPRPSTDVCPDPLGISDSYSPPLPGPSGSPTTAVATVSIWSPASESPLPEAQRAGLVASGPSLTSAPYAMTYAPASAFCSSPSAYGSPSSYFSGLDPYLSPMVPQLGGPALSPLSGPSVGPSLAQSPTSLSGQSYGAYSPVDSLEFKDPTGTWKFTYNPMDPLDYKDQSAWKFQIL
sequence,measurement,setting,value
GCTTGC,binding signal,[1],"1.41 fold enrichment (6-mer frequency, TF over GST control)"
same,binding signal,[2],"1.28 fold enrichment (6-mer frequency, TF over GST control)"
same,binding signal,[3],"1.21 fold enrichment (6-mer frequency, TF over GST control)"
same,binding signal,[4],"1.14 fold enrichment (6-mer frequency, TF over GST control)"
same,binding signal,[5],"1.25 fold enrichment (6-mer frequency, TF over GST control)"
same,binding signal,[6],"1.28 fold enrichment (6-mer frequency, TF over GST control)"
same,binding signal,[7],"1.18 fold enrichment (6-mer frequency, TF over GST control)"
same,binding signal,[8],"1.24 fold enrichment (6-mer frequency, TF over GST control)"
same,binding signal,[9],"1.3 fold enrichment (6-mer frequency, TF over GST control)"
same,binding signal,[10],"1.2 fold enrichment (6-mer frequency, TF over GST control)"
same,binding signal,[11],"1.22 fold enrichment (6-mer frequency, TF over GST control)"
same,binding signal,[12],"1.1 fold enrichment (6-mer frequency, TF over GST control)"
same,binding signal,[13],"1.44 fold enrichment (6-mer frequency, TF over GST control)"
same,binding signal,[14],"1.09 fold enrichment (6-mer frequency, TF over GST control)"
same,binding signal,[15],"1.34 fold enrichment (6-mer frequency, TF over GST control)"
same,binding signal,[16],"1.31 fold enrichment (6-mer frequency, TF over GST control)"
same,binding signal,[17],"1.03 fold enrichment (6-mer frequency, TF over GST control)"
same,binding signal,[18],"1.14 fold enrichment (6-mer frequency, TF over GST control)"
same,binding signal,[19],"1.25 fold enrichment (6-mer frequency, TF over GST control)"
